# Results from PubChem BioAssay AID624046 (National Center for Advancing Translational Sciences (NCATS), 2012).
# Results filed as inconclusive are left out. Unmarked numbers belong to inactive results. Active and inactive are the calls of the source. The call rests on the fitted dose curve; in most records, active means well fitted inhibition curve with a large enough effect; inconclusive means small, poorly fitted or top-dose-only effect; inactive means flat fitted curve, though single readings scatter.
# Biological target: Dual specificity tyrosine-phosphorylation-regulated kinase 1B (Homo sapiens) (UniProt Q9Y463)
# Assay: Reaction Biology data for inhibitors of DYRK1B: Probe SAR
# Details: Reaction Biology DYRK1B kinase assay, 10 uM ATP; series mostly up to 10 µM; activity change, negative = inhibition: at the top concentration
# Source text: Alternative splicing of pre-mRNAs plays a major role in the regulation of eukaryotic gene expression. Alternative splicing is now thought to be one of the primary reasons for the complexity of higher organisms leading to an average of three protein isoforms per gene. Aberrant splicing can lead to a number of diseases and is known to play a role in rare genetic diseases such as progeria syndrome. Hutchinson-Gilford Progeria Syndrome (HGPS) is a pediatric premature aging disease caused by a spontaneous mutation in the lamin A/C (LMNA) gene due to a single point mutation in the lamin A gene effecting 1 in 4 million people. To identify both specific splicing modulators of the lamin A gene as well as general splicing modulators, a cell-based HTS assay was developed using a minigene reporter system (AIDs, 1459 & 1487). […] This AID summarizes the characterization of lead compounds in Dyrk1b. NIH Molecular Libraries Probe Production Centers Network [MLPCN] NIH Chemical Genomics Center [NCGC] MLPCN Grant: MH084827 Assay Submitter (PI): Tom Misteli
# Compound IC50s were determined at Reaction Biology (http://www.reactionbiology.com) with ten concentration points starting at 10 uM in the assay using a 3-fold dilution series. The control compound staurosporine was also tested in the 10-dose IC50 mode with the same 3-fold serial dilution, again starting at 10 uM. All kinase reactions were performed using 10 uM ATP in the assay. 100% activity was taken from kinase reactions with DMSO alone (the vehicle used for compound stock solutions).
# Chain of Dual specificity tyrosine-phosphorylation-regulated kinase 1B (Homo sapiens) (Q9Y463 whole entry, looked up): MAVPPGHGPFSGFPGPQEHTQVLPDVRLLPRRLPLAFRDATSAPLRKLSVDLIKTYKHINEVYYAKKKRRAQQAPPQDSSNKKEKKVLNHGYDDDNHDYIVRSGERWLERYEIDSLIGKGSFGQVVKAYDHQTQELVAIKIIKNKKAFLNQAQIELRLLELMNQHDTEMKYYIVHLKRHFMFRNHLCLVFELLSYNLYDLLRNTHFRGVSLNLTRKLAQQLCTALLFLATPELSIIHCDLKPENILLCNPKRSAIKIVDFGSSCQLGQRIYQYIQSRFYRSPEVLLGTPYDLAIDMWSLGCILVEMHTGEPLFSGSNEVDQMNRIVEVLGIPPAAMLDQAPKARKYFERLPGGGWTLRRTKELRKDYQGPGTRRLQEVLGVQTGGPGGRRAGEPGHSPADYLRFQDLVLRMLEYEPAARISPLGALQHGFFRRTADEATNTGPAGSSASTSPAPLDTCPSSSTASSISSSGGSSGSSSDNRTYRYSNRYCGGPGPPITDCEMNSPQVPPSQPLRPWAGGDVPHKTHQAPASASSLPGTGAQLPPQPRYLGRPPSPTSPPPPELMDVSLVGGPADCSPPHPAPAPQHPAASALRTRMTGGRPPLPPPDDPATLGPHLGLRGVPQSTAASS
Structure (SMILES),Potency,"activity change, negative = inhibition"
O=[N+]([O-])c1cc(Nc2nccc(-c3ccc4c(c3)OCO4)n2)cc(C(F)(F)F)c1,27 nM (active),–
c1cncc(CNc2ccnc(-c3ccc4[nH]ncc4c3)n2)c1,178 nM (active),–
COc1cccc(-c2ccnc(NCc3ccc(Cl)c(Cl)c3)n2)c1,–,-45.4%
Clc1ccc(CNc2ncncc2-c2ccc3c(c2)OCO3)cc1Cl,–,-48.5%
FC(F)(F)c1cccc(Nc2nccc(-c3ccc4c(c3)OCO4)n2)c1,18.1 nM (active),–
Clc1ccc(CNc2nccc(-c3ccc4c(c3)OCO4)n2)cc1Cl,37.8 nM (active),–
c1cncc(CNc2nccc(-c3ccc4c(c3)OCO4)n2)c1,12 nM (active),–
COc1ccc(-c2ccnc(NCc3ccc(Cl)cc3)n2)cc1,871 nM (active),–
Brc1cc(Br)cc(CNc2nccc(-c3ccc4c(c3)OCO4)n2)c1,18.2 nM (active),–
COc1ccc(-c2ccnc(NCc3ccc(Cl)c(Cl)c3)n2)cc1,411 nM (active),–
COc1cccc(-c2ccnc(NCc3ccc(Cl)cc3)n2)c1,6780 nM (active),–
Clc1ccc(CNc2nccc(-c3ccc4[nH]ncc4c3)n2)cc1Cl,125 nM (active),–
COc1ccc(-c2ccnc(NCc3ccc(Cl)c(Cl)c3)n2)cc1OC,–,-27.3%
Clc1cc(Cl)cc(CNc2ncncc2-c2ccc3c(c2)OCO3)c1,1160 nM (active),–
Cc1nc(CN(C)c2ncnc3ccc(-c4ccc5[nH]ncc5c4)cc23)cs1,89.5 nM (active),–
Cc1c(-c2ccnc(NCc3ccc(Cl)cc3)n2)sc(=O)n1C,51.6 nM (active),–

Structure (SMILES),Potency,"activity change, negative = inhibition"
c1cncc(CNc2ncncc2-c2ccc3c(c2)OCO3)c1,–,-43.5%
Clc1ccc(Nc2nccc(-c3ccc4c(c3)OCO4)n2)cc1,884 nM (active),–
c1nc(NCC2CCCO2)c2cc(-c3ccc4c(c3)OCO4)ccc2n1 (stereo unspecified),141 nM (active),–
c1cc(-c2ccc3c(c2)OCO3)nc(Nc2ccc3c(c2)OCO3)n1,41.9 nM (active),–
Cc1c(-c2ccnc(NCc3cccnc3)n2)sc(=O)n1C,31.1 nM (active),–
c1cncc(CNc2nccc(-c3ccc4[nH]ncc4c3)n2)c1,92.9 nM (active),–
FC(F)(F)c1cc(Br)cc(Nc2nccc(-c3ccc4c(c3)OCO4)n2)c1,137 nM (active),–
c1cncc(CNc2ccnc(-c3ccc4cn[nH]c4c3)n2)c1,829 nM (active),–
Clc1ccc(CNc2nccc(-c3ccc4c(c3)OCCO4)n2)cc1Cl,54.8 nM (active),–
Clc1ccc(CNc2ccnc(-c3ccc4[nH]ncc4c3)n2)cc1Cl,514 nM (active),–
Cc1nc(CN(C)c2ncnc3ccc(-c4ccc5c(c4)OCO5)cc23)cs1,16.4 nM (active),–
Clc1ccc(CNc2nccc(-c3ccc4cn[nH]c4c3)n2)cc1Cl,599 nM (active),–
Brc1ccc(CNc2nccc(-c3ccc4c(c3)OCO4)n2)cc1Br,112 nM (active),–
Cc1nc(CNc2ncnc3ccc(-c4ccc5c(c4)OCO5)cc23)cs1,176 nM (active),–
Clc1cc(Cl)cc(CNc2nccc(-c3ccc4c(c3)OCO4)n2)c1,7.1 nM (active),–
